Sampled rows, rich in hits. Any-hit rate of the full collection: about 3.5%.
FBW7 activator: activators of human E3 ligase FBW7 | Q969H0 | AlphaScreen FBW7–phospho-cyclin E peptide binding, activator screen | normalized activity (activation), % at 26.1 µM | 0.13% of 650,000 active | AID 1259310; in the data active means normalized activity above about 1.9%;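 further: purified mutant Fbw7 with reduced substrate affinity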
GPR151 activ: activates the human receptor GPR151. Q8TDV0. PathHunter beta-arrestin GPR151 cells, luminescence. activation, % at 11.2 µM. 1% of 650,000 active; in the data active means activation above about 4.9%;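 further: 0% = median of compound wells and 100% = cells with positive control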
Target sequence (Q8TDV0 whole entry, looked up): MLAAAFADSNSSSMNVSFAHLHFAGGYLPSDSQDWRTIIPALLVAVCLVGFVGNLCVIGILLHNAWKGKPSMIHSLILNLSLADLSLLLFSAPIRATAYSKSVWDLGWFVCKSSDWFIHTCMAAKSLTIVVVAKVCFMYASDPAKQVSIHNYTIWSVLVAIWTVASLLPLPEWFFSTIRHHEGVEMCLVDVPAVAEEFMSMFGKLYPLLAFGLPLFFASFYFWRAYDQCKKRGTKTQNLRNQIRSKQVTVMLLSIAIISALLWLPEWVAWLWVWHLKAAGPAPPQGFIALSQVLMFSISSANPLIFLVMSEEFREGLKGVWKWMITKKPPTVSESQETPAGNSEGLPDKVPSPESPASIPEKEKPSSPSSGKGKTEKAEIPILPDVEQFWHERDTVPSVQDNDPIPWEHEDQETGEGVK
TEAD-YAP block: TEAD-YAP interaction inhibition. HEK-TIYL cells, TEAD-Gal4/YAP UAS-luciferase luminescence. AID 1259422. 1.4% of 640,000 active. inhibition, % at 9.12 µM; in the data active means inhibition above about 32%;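 further: 0% = median of test compound wells and 100% = reference inhibitor wells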
MITF inh: blocks human microphthalmia-associated transcription factor | O75030 | AlphaScreen MITF homodimerization, bead proximity signal | inhibition, % at 2.6 µM | 0.91% of 650,000 active | AID 1259374; in the data active means inhibition above about 50%;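 further: 0% = vehicle wells with protein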
MITF inh conf: confirmation of human MITF inhibitors; shares compounds with MITF inh; AlphaScreen MITF homodimerization, biotin/His-MITF beads; inhibition, % at 2.6 µM; 16% of 4,700 active;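 active means inhibition above a cutoff derived from the DMSO control wells, cut at about 28% in these data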;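 further: 0% = MITF dimer wells with DMSO only; inhibitors lower the bead chemiluminescence by keeping MITF from dimerizing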
AS interf DR: counter-screen: compounds optically interfering with AlphaScreen. IC50, µM. shares compounds with MITF inh. AID 1259373. 6% of 480 active. AlphaScreen optical interference counterscreen, cell-free; call rule not given here
AS interf ctr: AlphaScreen optical interference, counter-screen; 7.6% of 4,700 active; shares compounds with MITF inh; LysRS AlphaScreen counterscreen, signal interference, triplicate; inhibition, % at 2.6 µM;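 active means inhibition above a cutoff derived from the DMSO control wells, cut at about 30% in these data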
Starred values were filed as active, the others as inactive; i = inactive; . = not tested or not shown.

SMILES	FBW7 activator	GPR151 activ	TEAD-YAP block	MITF inh	MITF inh conf	AS interf ctr	others
O=C(Nc1ccc([N+](=O)[O-])cc1)c1ccc(N2C(=O)c3ccc([N+](=O)[O-])cc3C2=O)cc1	0.1	-0.3	-5.7	7.5	.	.
NC(=O)c1ccccc1NC(=S)NC(=O)/C=C/c1ccco1	-0.1	0.8	41.2*	53.8*	69.9*	-0.5	AS interf DR=>6.48
COc1cc(/C=N\NC(=O)COc2ccc(C)cc2C)cc(OC)c1O	0.0	0.1	-8.5	5.7	.	.
COCCOC(=O)C1=C(C)NC2=C(C(=O)CC(c3ccc(OC)c(OC)c3)C2)C1c1cc(OC)ccc1OC (stereo not drawn)	0.1	-0.4	9.7	7.3	.	.
CC(=O)N1CCC(N(Cc2ccc(Cl)cc2S(C)(=O)=O)C2CC2)CC1	0.0	-1.9	0.4	16.9	.	.
O=C1N(CC2CC2)CCN1c1ccc(C(F)(F)F)cn1	0.5	0.6	-50.7	54.9*	6.0	14.0
O=C(CCCCC1SCC2NC(=O)NC21)NC1(c2ccc3c(c2)OCO3)CCCC1 (stereo not drawn)	-1.5	1.1	-7.2	113.1*	101.7*	18.1	AS interf DR=i
Cc1cc(C)c(C)c(OCCn2ccnc2)c1	1.6	-0.6	-9.9	12.7	.	.
CCOC(=O)c1sc(NC(=O)CSC2=NC(=O)C(Cc3ccccc3)C(=O)N2)nc1C (stereo not drawn)	0.1	0.4	-6.8	3.3	.	.
Cc1nn(C2CCS(=O)(=O)C2)c(Cl)c1CNCc1ccccc1 (stereo not drawn)	0.0	2.0	1.9	58.1*	5.0	-5.0
Clc1cc(Br)ccc1OCCN1CCNCC1	-0.4	0.2	-9.1	57.0*	-158.2	-2.6
O=C(O)CCN(CCC(=O)O)c1ccc(O)cc1	-0.7	1.9	-19.3	68.9*	47.9*	-10.3	AS interf DR=>6.48
COc1cc(CNCc2ccncc2)cc(OC)c1OC	0.0	-0.8	-1.1	58.1*	-0.9	-5.0
CCN1CCN(CCCOc2cccc(Oc3ccccc3)c2)CC1	-0.6	-0.7	-6.2	69.2*	6.7	16.2
CCOC(=O)C1(CC2CC2)CCN(C(=O)c2ccnc3ccc(C)cc23)CC1	-0.1	-0.5	-27.1	2.2	.	.
Cc1ccccc1NC(=O)C1(N(Cc2ccccc2)C(=O)Cc2nc(N)n[nH]2)CCCCC1	-0.7	-0.6	0.2	78.7*	101.0*	100.6*
Cc1nn(C(=O)c2nn(C)cc2I)c(C)c1Cl	1.5	1.8	0.1	54.4*	2.0	-0.9
Clc1c(OCCN2CCOCC2)ccc2ccccc12	0.0	2.3	-48.6	11.9	.	.
CCCc1[nH]nc2c1C(c1ccc(OC)cc1OC)C(C#N)=C(N)O2 (stereo not drawn)	0.0	-0.8	-0.8	61.5*	11.4	16.8
Cc1ccc(C2CC(C(F)(F)F)n3nc(C(N)=O)c(Cl)c3N2)cc1 (stereo not drawn)	0.0	2.6	9.8	-9.3	.	.
C=CCOc1ccc(C2/C(=C(\O)c3ccc(OCC)cc3C)C(=O)C(=O)N2c2nc(C)c(C(=O)OCC)s2)cc1 (stereo not drawn)	0.1	-1.0	-0.3	17.4	.	.
COc1ccc(CN2CCN(Cc3ccc4c(c3)OCO4)CC2)c(OC)c1OC	-0.1	1.3	5.8	79.0*	9.5	15.5
CCOC(=O)C1=C(C)N=c2s/c(=C/c3ccc(Cl)cc3Cl)c(=O)n2C1c1ccc(C)cc1 (stereo not drawn)	0.2	0.5	4.0	63.2*	-10.8	-11.2
CCN1CCN(CCOc2cc(C)ccc2C(C)C)CC1	0.1	-1.7	-3.0	52.4*	-7.1	-2.5
COC(=O)c1cc(OC)c(OC)cc1NC(=O)c1c(-c2ccc(OC)cc2)oc2ccc(OC)cc12	-0.1	1.9	2.9	-8.2	.	.
O=C(O)CCCCCn1c(SCc2nc3ccccc3[nH]2)nc2ccsc2c1=O	0.1	-0.1	-6.2	61.1*	-10.9	-6.9
CC(=O)N1C(=O)CC(C)N(C(C)=O)c2ccccc21 (stereo not drawn)	-0.2	0.5	-2.9	-3.7	.	.
COc1ccccc1OCC(=O)c1ccc(Br)cc1	0.5	-1.0	-2.8	-6.5	.	.
NC(=O)c1c(NC(=O)COc2ncnc3sccc23)sc2c1CCC2	-0.1	-1.0	-3.9	17.0	.	.
CCOC(=O)c1c(NC(=O)C(F)(F)F)sc(C(=O)Nc2ccccc2)c1C	-0.2	-4.4	28.7	55.0*	-0.2	1.0
